Measurements reported in PubChem BioAssay AID1159580 (chemical genetic matrix, 2015).
Screen size: about 5,500 compounds; about 2,000 (36%) were called active. Roughly 18% stayed inconclusive and do not appear here. No stated cut-off is given here; in the data, active means normalized growth mostly below about 0.91 (no sharp cut-off); inconclusive means no clear call, values can overlap the other calls; inactive means mostly above about 0.92. This is one part of the list.

Test: chemical genetic growth profiling, strain panel (AID 1159580);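 further: tested at 20 µM; growth read once vehicle control cultures reached saturation at 30 °C; 1 = growth at the plate median or of vehicle wells; lower values mean less growth of the strain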
Conditions: growth OD

Measured: normalized growth

COc1ccc2cc([C@H](C)CO)ccc2c1
inactive: S. cerevisiae deletion strains, locus YJR066W, strain TOR1, active compounds read low 0.935 | S. cerevisiae deletion strains, locus YJR075W, strain HOC1, active compounds read low 0.998 | S. cerevisiae deletion strains, locus YKL009W, strain mrt4, active compounds read low 0.935 | S. cerevisiae deletion strains, locus YKL068W, active compounds read low 0.975 | S. cerevisiae deletion strains, locus YKL085W, strain MDH1 (second series), active compounds read low 0.949 | S. cerevisiae deletion strains, locus YKL085W, strain MDH1, active compounds read low 0.949 | S. cerevisiae deletion strains, locus YKL160W, strain elf1, active compounds read low 1 | S. cerevisiae deletion strains, locus YKL190W, strain CNB1, active compounds read low 0.995 | S. cerevisiae deletion strains, locus YKR001C, strain vps1, active compounds read low 0.97 | S. cerevisiae deletion strains, locus YKR026C, strain gcn3, active compounds read low 1.01 | S. cerevisiae deletion strains, locus YKR091W, strain srl3, active compounds read low 1.01 | S. cerevisiae deletion strains, locus YLL001W, strain dnm1, active compounds read low 1.01 | S. cerevisiae deletion strains, locus YLL026W, active compounds read low 1.01 | S. cerevisiae deletion strains, locus YLL041C, strain sdh2, active compounds read low 1.01 | S. cerevisiae deletion strains, locus YLR027C, strain aat2, active compounds read low 1.01 | S. cerevisiae deletion strains, locus YLR039C, strain RIC1, active compounds read low 0.991 | S. cerevisiae deletion strains, locus YLR058C, strain SHM2, active compounds read low 0.977 | S. cerevisiae deletion strains, locus YLR102C, strain apc9, active compounds read low 0.966 | S. cerevisiae deletion strains, locus YLR113W, strain HOG1, active compounds read low 0.929 | S. cerevisiae deletion strains, locus YLR221C, strain rsa3, active compounds read low 1.01 | S. cerevisiae deletion strains, locus YLR258W, strain gsy2, active compounds read low 1.01 | S. cerevisiae deletion strains, locus YLR262C, strain YPT6 (second series), active compounds read low 1.01 | S. cerevisiae deletion strains, locus YLR262C, strain YPT6, active compounds read low 0.9 | S. cerevisiae deletion strains, locus YLR268W, strain sec22, active compounds read low 1.03 | S. cerevisiae deletion strains, locus YLR320W, strain mms22, active compounds read low 1.02 | S. cerevisiae deletion strains, locus YLR330W, strain CHS5, active compounds read low 0.992 | S. cerevisiae deletion strains, locus YLR342W, strain FKS1 (second series), active compounds read low 0.969 | S. cerevisiae deletion strains, locus YLR342W, strain FKS1, active compounds read low 1.01 | S. cerevisiae deletion strains, locus YLR357W, strain rsc2, active compounds read low 1 | S. cerevisiae deletion strains, locus YLR370C, strain arc18, active compounds read low 1.01 | S. cerevisiae deletion strains, locus YLR371W, strain rom2, active compounds read low 0.918 | S. cerevisiae deletion strains, locus YLR384C, strain iki3, active compounds read low 1.01 | S. cerevisiae deletion strains, locus YLR418C, strain cdc73, active compounds read low 0.968 | S. cerevisiae deletion strains, locus YML016C, strain PPZ1, active compounds read low 0.989 | S. cerevisiae deletion strains, locus YML032C, strain rad52, active compounds read low 0.989 | S. cerevisiae deletion strains, locus YML120C, strain ndi1, active compounds read low 1.01 | S. cerevisiae deletion strains, locus YMR058W, strain fet3, active compounds read low 1.01 | S. cerevisiae deletion strains, locus YMR078C, strain ctf18, active compounds read low 0.969 | S. cerevisiae deletion strains, locus YMR125W, strain sto1, active compounds read low 1.01 | S. cerevisiae deletion strains, locus YMR129W, active compounds read low 1.02 | S. cerevisiae deletion strains, locus YMR205C, strain PFK2, active compounds read low 1.02 | S. cerevisiae deletion strains, locus YMR223W, strain ubp8, active compounds read low 0.964 | S. cerevisiae deletion strains, locus YMR231W, strain pep5, active compounds read low 1.01 | S. cerevisiae deletion strains, locus YMR263W, strain SAP30, active compounds read low 0.985 | S. cerevisiae deletion strains, locus YMR307W, strain GAS1, active compounds read low 1.04 | S. cerevisiae deletion strains, locus YNL067W, strain RPL9B, active compounds read low 0.991 | S. cerevisiae deletion strains, locus YNL071W, strain lat1, active compounds read low 1.01 | S. cerevisiae deletion strains, locus YNL128W, strain TEP1, active compounds read low 0.979 | S. cerevisiae deletion strains, locus YNL153C, strain GIM3, active compounds read low 0.996 | S. cerevisiae deletion strains, locus YNL183C, strain NPR1, active compounds read low 0.917 | S. cerevisiae deletion strains, locus YNL209W, strain ssb2, active compounds read low 1.01 | S. cerevisiae deletion strains, locus YNL233W, strain BNI4, active compounds read low 1.01 | S. cerevisiae deletion strains, locus YNL248C, strain rpa49, active compounds read low 0.968 | S. cerevisiae deletion strains, locus YNL250W, strain rad50, active compounds read low 0.956 | S. cerevisiae deletion strains, locus YNL271C, strain bni1, active compounds read low 0.979 | S. cerevisiae deletion strains, locus YNL298W, strain CLA4, active compounds read low 0.949 | S. cerevisiae deletion strains, locus YNL307C, strain MCK1, active compounds read low 0.97 | S. cerevisiae deletion strains, locus YNL322C, strain KRE1 (second series), active compounds read low 1.01 | S. cerevisiae deletion strains, locus YNL322C, strain KRE1, active compounds read low 0.996 | S. cerevisiae deletion strains, locus YNR049C, strain mso1, active compounds read low 1.01 | S. cerevisiae deletion strains, locus YNR052C, strain pop2, active compounds read low 0.975 | S. cerevisiae deletion strains, locus YOL006C, strain TOP1, active compounds read low 0.91 | S. cerevisiae deletion strains, locus YOL012C, strain htz1 1.3 | S. cerevisiae deletion strains, locus YOL147C, strain pex11, active compounds read low 0.941 | S. cerevisiae deletion strains, locus YOR001W, strain rrp6, active compounds read low 1.02 | S. cerevisiae deletion strains, locus YOR061W, strain CKA2, active compounds read low 0.968 | S. cerevisiae deletion strains, locus YOR069W, strain VPS5, active compounds read low 0.988 | S. cerevisiae deletion strains, locus YOR070C, strain gyp1, active compounds read low 1.01 | S. cerevisiae deletion strains, locus YOR080W, strain dia2, active compounds read low 1.01 | S. cerevisiae deletion strains, locus YOR083W, strain WHI5, active compounds read low 1.01 | S. cerevisiae deletion strains, locus YOR106W, strain vam3, active compounds read low 1 | S. cerevisiae deletion strains, locus YOR136W, strain idh2, active compounds read low 0.977 | S. cerevisiae deletion strains, locus YOR144C, strain elg1, active compounds read low 0.978 | S. cerevisiae deletion strains, locus YOR184W, strain ser1, active compounds read low 0.95 | S. cerevisiae deletion strains, locus YOR231W, strain MKK1, active compounds read low 0.937 | S. cerevisiae deletion strains, locus YOR265W, strain rbl2, active compounds read low 1.01 | S. cerevisiae deletion strains, locus YOR270C, strain vph1, active compounds read low 0.997 | S. cerevisiae deletion strains, locus YOR290C, strain snf2, active compounds read low 0.998 | S. cerevisiae deletion strains, locus YOR316C, strain cot1, active compounds read low 0.976 | S. cerevisiae deletion strains, locus YPL051W, strain arl3, active compounds read low 1.01 | S. cerevisiae deletion strains, locus YPL055C, strain LGE1, active compounds read low 0.98 | S. cerevisiae deletion strains, locus YPL078C, strain atp4, active compounds read low 1.01 | S. cerevisiae deletion strains, locus YPL106C, strain sse1, active compounds read low 1.04 | S. cerevisiae deletion strains, locus YPL240C, strain hsp82, active compounds read low 1.01 | S. cerevisiae deletion strains, locus YPL241C, strain CIN2, active compounds read low 0.985 | S. cerevisiae deletion strains, locus YPL256C, strain CLN2, active compounds read low 0.924 | S. cerevisiae deletion strains, locus YPR119W, strain clb2, active compounds read low 0.971 | S. cerevisiae deletion strains, locus YPR141C, strain kar3, active compounds read low 0.959 | S. cerevisiae deletion strains, locus YPR163C, strain tif3, active compounds read low 0.978 | S. cerevisiae deletion strains, locus YPR167C, strain met16, active compounds read low 0.977 | S. cerevisiae deletion strains, strain wtn01, active compounds read low 0.968 | S. cerevisiae strains, strain wild type, active compounds read low 0.979
